Measurements: PubChem BioAssay AID2653 (National Center for Advancing Translational Sciences (NCATS), 2010)
Inconclusive results are not listed. Active and inactive are the calls of the source. The call rests on the fitted dose curve; in most records, active means well fitted curve in the direction sought with a large enough effect; inconclusive means small, poorly fitted or top-dose-only effect, or another doubt; inactive means no such curve, though single readings can be large or run the other way.

Assay: Secondary Assay for Activators of Human Pyruvate Kinase M2 isoform - Cell Titer Glo Cytotoxicity for Probe SAR
Details: HeLa viability, CellTiter-Glo ATP luminescence, 24 h; series mostly up to 58.2 µM
Outline: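 Cytotoxicity read as ATP content (CellTiter-Glo luminescence) in HeLa cells after 24 h compound exposure at 37 C, following 24 h pre-plating at 500 cells/well; doxorubicin as control.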

SMILES	outcome
O=C1c2ccccc2C(=O)N1c1ccc2ccccc2n1	inactive
O=C1c2ccccc2C(=O)N1c1ccc2ncccc2c1	inactive
Cc1ccccc1Nc1c(-c2ccc(Cl)s2)nc2ccccn12	inactive
O=C1c2ccccc2C(=O)N1c1cccc2ncccc12	inactive
O=C1c2ccccc2C(=O)N1c1ccccc1O	inactive
Cc1nc(-c2ccc(S(=O)(=O)Nc3ccc(C)c(C)c3)s2)cs1	inactive
O=C1c2ccccc2C(=O)N1c1cccc2cnccc12	inactive
Cc1ccc2nc(-c3cccs3)c(Nc3ccccc3)n2c1	inactive
COc1ccc(-c2nc3cccc(C)n3c2Nc2ccc(C)cc2)cc1	inactive
COc1ccccc1OC1=NS(=O)(=O)c2ccccc21	inactive
Cc1ccc(NS(=O)(=O)c2cc3c(cc2N(C)C)NC(=O)CC3)cc1C	inactive
O=C1c2ccccc2C(=O)N1c1cc(=O)c2ccccc2[nH]1	inactive
COc1cccc(N2C(=O)c3ccccc3C2=O)c1	inactive
CNc1cccc(S(=O)(=O)N2CCCN(S(=O)(=O)c3ccc4c(c3)OCCO4)CC2)c1	inactive
CC(=O)N1CCc2cc(S(=O)(=O)Nc3ccc(C)c(C)c3)ccc21	inactive
CSc1cc2c(s1)c1cnn(Cc3cccc(N)c3)c(=O)c1n2C	inactive

SMILES	outcome
Cc1cc(NS(=O)(=O)c2ccc3c(c2)CCC(=O)N3)ccc1Cl	inactive
Cc1ccc(-c2nc3cccc(C)n3c2Nc2ccc(F)cc2)o1	inactive
O=C1CCc2cc(S(=O)(=O)Nc3cccc(Cl)c3)ccc2N1	inactive
Cc1ccc(NS(=O)(=O)c2ccc3c(c2)CCCC(=O)N3)cc1C	inactive
Cc1cccc(OC2=NS(=O)(=O)c3ccccc32)c1	inactive
Cc1ccc(NS(=O)(=O)c2ccc3c(c2)N(C)CCO3)cc1C	inactive
Cc1ccc(NS(=O)(=O)c2cc3c(cc2C)OCC(=O)N3)cc1C	inactive
Cc1ccc(NS(=O)(=O)c2cc3c(cc2N2CCC2)NC(=O)CC3)cc1C	inactive
O=C1c2ccccc2C(=O)N1c1noc2ccccc12	inactive
Cc1ccc(-c2nc3ccc(Cl)cn3c2Nc2ccccc2)o1	inactive
O=C1CCc2cc(S(=O)(=O)Nc3ccccc3Cl)ccc2N1	inactive
Cc1ccc(NS(=O)(=O)c2ccc3c(c2)N(C)C(=O)CO3)cc1C	inactive
O=S1(=O)N=C(Oc2ccc(Cl)cc2)c2ccccc21	inactive
Cc1ccc(NS(=O)(=O)c2cccc(F)c2)cc1C	inactive
O=C1c2ccccc2C(=O)N1c1ncccc1O	inactive
COc1ccccc1NS(=O)(=O)c1ccc2c(c1)CCC(=O)N2	inactive
